# A number with no mark means an inactive call. Activity calls are given as the source filed them. Calls follow the shape of the full dose curve.
# Molecular target: Androgen receptor (Homo sapiens) (UniProt P10275)
# Assay: qHTS assay to identify small molecule agonists of the androgen receptor (AR) signaling pathway in the presence of an antagonist (AID 1259381); also: nearly all actives have a fitted effect of over 15% in size
# Conditions: MDA-kb2 MMTV-luciferase, AR agonist + nilutamide, 16 h; series mostly up to 92.4 µM; activation: at the top concentration
# Description: National Center for Advancing Translational Sciences [NCATS] NIH Chemical Genomics Center [NCGC] U.S. Environmental Protection Agency [EPA] National Institutes of Environmental Health Sciences [NIEHS] National Toxicology Program [NTP] Assay overview: Androgen receptor (AR) is an important member of nuclear receptor family. Its signaling plays a critical role in AR-dependent prostate cancer and other androgen related diseases. Considerable attention has been given in the past decades to develop methods to study and screen for the environmental chemicals that have the potential to interfere with metabolic homeostasis, reproduction, developmental and behavioral functions. Therefore AR binding assay for screening against androgen agonists and antagonists can be used to identify potential endocrine disruptors. MDA-kb2 cells (from ATCC, deposited by Wilson et al.) are human breast carcinoma cells that were stably transfected with a luciferase reporter gene under control of the MMTV promoter that contains response elements for both androgen receptor (AR) and glucocorticoid receptor (GR). This particular screening for measuring luciferase reporter gene activity using MDA-kb2 cells against Tox21 10K library compounds is a confirmation study on agonist mode screening in the presence of AR-antagonist compound (Nilutamide) at 3.0uM final concentration.
# Assay Protocol Summary: MDA-kb2 cells (cells cultured without CO2) were dispensed at 3,000 cells/well in 4uL of culture medium into white wall/solid-bottom 1536-well plates (Corning Life Sciences, Corning, NY) using a Multidrop Combi (Thermo Fisher Scientific Inc., Waltham, MA) dispenser. The assay plates were incubated at 37C and 0% CO2 for 5hr. One uL of 3.0uM (final concentration) Nilutamide or assay buffer was added using two separate tips of Flying Reagent Dispenser (FRD, Aurora Discovery, San Diego, CA). Then 23nL of compounds dissolved in DMSO at 15 concentrations and positive controls were transferred to the assay plates using a Pintool station (Wako, San Diego, CA). The assay plates were incubated at 37C and 0% CO2 for 16hr. For luciferase read, 4uL/well ONE-Glo reagent (Promega Corporation, Madison, WI) was added to each well of the assay plates using FRD. After 30min incubation at room temperature, the luminescence signal was measured using a ViewLux plate reader (PerkinElmer, Shelton, CT).
# % is scaled to controls: 0 for no effect and ±100 for the full control effect; potency is read from the fitted curve at half-maximal effect.
# Sequence of Androgen receptor (Homo sapiens) (P10275 whole entry, looked up): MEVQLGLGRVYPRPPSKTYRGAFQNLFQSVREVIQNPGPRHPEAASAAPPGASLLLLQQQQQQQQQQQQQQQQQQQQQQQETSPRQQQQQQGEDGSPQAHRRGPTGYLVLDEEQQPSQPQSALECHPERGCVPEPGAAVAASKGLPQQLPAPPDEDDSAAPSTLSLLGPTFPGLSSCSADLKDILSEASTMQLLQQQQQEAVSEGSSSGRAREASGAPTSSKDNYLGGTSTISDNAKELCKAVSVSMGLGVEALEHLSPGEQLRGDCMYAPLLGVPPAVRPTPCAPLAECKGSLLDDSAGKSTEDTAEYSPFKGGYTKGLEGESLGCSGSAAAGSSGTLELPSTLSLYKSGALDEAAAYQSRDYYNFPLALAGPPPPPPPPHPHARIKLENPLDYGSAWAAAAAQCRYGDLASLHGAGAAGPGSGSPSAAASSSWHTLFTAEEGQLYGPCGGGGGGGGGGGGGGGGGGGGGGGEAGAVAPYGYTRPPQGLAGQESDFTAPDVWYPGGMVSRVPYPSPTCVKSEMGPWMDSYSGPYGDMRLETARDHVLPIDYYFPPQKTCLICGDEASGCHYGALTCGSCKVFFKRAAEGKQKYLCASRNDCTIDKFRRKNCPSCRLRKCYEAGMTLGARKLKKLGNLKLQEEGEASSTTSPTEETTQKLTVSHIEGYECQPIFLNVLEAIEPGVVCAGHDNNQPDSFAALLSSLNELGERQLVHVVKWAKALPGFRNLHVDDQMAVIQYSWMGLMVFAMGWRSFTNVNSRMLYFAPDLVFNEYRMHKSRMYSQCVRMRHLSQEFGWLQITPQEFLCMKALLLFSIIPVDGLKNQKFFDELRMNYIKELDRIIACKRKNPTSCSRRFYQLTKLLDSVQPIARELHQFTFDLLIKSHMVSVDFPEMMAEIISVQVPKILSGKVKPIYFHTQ
Compound,activation,Potency
O=C1NC(=O)c2cc([N+](=O)[O-])ccc21,-0.389%,–
COc1cc(C(=O)NC2CCN(C)CC2)ccc1Nc1ncc2c(n1)N(C1CCCC1)CC(F)(F)C(=O)N2C,-6.11%,–
C[C@@H](O)[C@H]1C(=O)N2C(C(=O)O)=C([C@H]3CCCO3)S[C@H]12,0.0073% [at 42.5 µM],–
CCCCN(CCN(CCCC)C(=O)N1CCOCC1)C(=O)N1CCOCC1,-0.167% [at 42.5 µM],–
O=C1c2ccccc2C(=O)C1c1ccc(Br)cc1,1.32% [at 42.5 µM],–
O=C(CCc1ccc(O)cc1)c1c(O)cc(O)cc1O,-3.11%,–
O=[N+]([O-])c1cc(C2CCCCC2)c(O)c([N+](=O)[O-])c1,-11.3%,–
Cc1cscn1,-0.704%,–
C[C@@H]1CC(=O)NN=C1c1ccc(NN=C(C#N)C#N)cc1,–,inactive
CC(CN(C)C)C(C)(O)Cc1ccc(Cl)cc1 (stereo not given),-0.759% [at 42.5 µM],–
C[C@H]1c2cccc(O)c2C(O)=C2C(=O)[C@]3(O)C(O)=C(C(N)=O)C(=O)[C@@H](N(C)C)[C@@H]3[C@@H](O)[C@@H]21,-0.591% [at 42.5 µM],–
CCCCC(CC)CN (stereo not given),0.454%,–
CS(=O)(=O)c1ccc(-c2cn3ccccc3n2)cc1,3.11% [at 42.5 µM],–
CC1=Nc2ccc3ccccc3c2C1(C)C,-0.108%,–
C[C@H]1C[C@H](O)c2ccsc2S1(=O)=O,0.352% [at 42.5 µM],–
O=C1Cc2cc(Cl)ccc2N1,1.39% [at 42.5 µM],–
OC1(c2ccccc2)CCNCC1,-1.34% [at 42.5 µM],–
CCC(=O)OC,0.911%,–
CCCCCCC(C)(C)C(=O)O,0.549%,–
c1cc(N(CC2CO2)CC2CO2)ccc1Cc1ccc(N(CC2CO2)CC2CO2)cc1 (stereo not given),-5.07%,–

Compound,activation,Potency
Oc1ccc(Cl)c2cccnc12,-0.798% [at 42.5 µM],–
C=C1C[C@@]23CC[C@H]4[C@@](C)(CCC[C@@]4(C)C(=O)O[C@@H]4O[C@H](CO)[C@@H](O)[C@H](O)[C@H]4O)[C@@H]2CC[C@]1(O[C@@H]1O[C@H](CO)[C@@H](O)[C@H](O[C@@H]2O[C@H](CO)[C@@H](O)[C@H](O)[C@H]2O)[C@H]1O[C@@H]1O[C@H](CO)[C@@H](O)[C@H](O)[C@H]1O)C3,-2.26%,–
C1COC1,0.595%,–
O=c1cc(-c2ccccc2)oc2cc(O)cc(O)c12,2.61%,–
O=C1Cc2ccccc2N1c1c(Cl)cccc1Cl,-10.1%,–
O=C(/C=C/c1ccccc1)OCCc1ccccc1,8.32%,–
C=CCc1ccccc1OCC(O)CNC(C)C (stereo not given),-0.621% [at 42.5 µM],–
CCCCCC[C@@H](O)C/C=C\CCCCCCCC(=O)OCC(O)CO (stereo not given in full),0.298%,–
O=C=Nc1cccc(C(F)(F)F)c1,-1.72%,–
O=C(OC(=O)c1ccccc1)c1ccccc1,-0.268%,–
CCOc1ccc(Cc2nccc3cc(OCC)c(OCC)cc23)cc1OCC,-8.43% [at 42.5 µM],–
COC(=O)[C@H]1[C@H]2C[C@@H]3c4[nH]c5cc(OC)ccc5c4CCN3C[C@H]2C[C@@H](OC(=O)/C=C/c2ccc(O)c(OC)c2)[C@@H]1OC,-4.06% [at 42.5 µM],–
COc1ccccc1NC(=O)c1cc2ccccc2cc1O,-9.87%,–
CC(=O)OCC(=O)NCCCOc1cccc(CN2CCCCC2)c1,2.57% [at 42.5 µM],–
OC(CCN1CCCC1)(c1ccccc1)C1CCCCC1 (stereo not given),-0.585% [at 42.5 µM],–
Cc1cc(C)cc(N)c1,-0.0751%,–
CC[C@]1(O)C[C@H]2CN(CCc3c([nH]c4ccccc34)[C@@](C(=O)OC)(c3cc4c(cc3OC)N(C=O)[C@H]3[C@@](O)(C(=O)OC)[C@H](OC(C)=O)[C@]5(CC)C=CCN6CC[C@]43[C@@H]65)C2)C1,-6.22% [at 42.5 µM],–
NC1[C@H]2CN(c3nc4c(cc3F)c(=O)c(C(=O)O)cn4-c3ccc(F)cc3F)C[C@@H]12 (stereo not given in full),9.62% [at 42.5 µM],–
O=C(Cn1ccnc1[N+](=O)[O-])NCCO,0.364% [at 42.5 µM],–
CC(C)=CCC/C(C)=C/CC/C(C)=C/C(=O)OCC(=O)[C@@]1(O)CC[C@H]2[C@@H]3CCC4=CC(=O)C=C[C@]4(C)[C@H]3[C@@H](O)C[C@@]21C,–,335 nM (active)

# Reference: PubChem BioAssay (Tox21)
